According to the supplement of paper PMC9262897, “Low-cost anti-mycobacterial drug discovery using engineered E. coli” (Nature Communications, 2022):
Where a name gives a salt, the structure may show the parent alone. ± gives the standard deviation of the averaged measurements.

Key:
Experiment in all cases: growth (OD600 after 10 h); higher = more growth (less inhibition)
[1] = test system: E. coli TESEC Alr+ wild-type control; details: compound 0.1 mM; raw OD600 reference: median of DMSO wells 0.241, cell-free background 0.041
Method: (§1)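 TESEC Mtb Alr E. coli, or the Alr+ wild-type control, in 384-well plates with Prestwick library compounds at 0.1 mM and 1% DMSO, across arabinose induction levels of 1E3 to 1E7 nM. Growth is read as OD600 after 10 h at 37 °C in triplicate biological replicates.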

E. coli TESEC Mtb Alr [2] = details: compound 0.1 mM
Method: as §1

E. coli TESEC Mtb Asd = details: compound 0.1 mM
Method: (§2)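 TESEC E. coli strains in which the native enzyme is deleted and replaced by arabinose-inducible Mtb Asd, DapB, CysH or TrpD, each grown in its selective medium. Strains were screened against the Prestwick library at 0.1 mM and 1% DMSO in 384-well format at low and high arabinose induction. Growth is read as OD600 after 10 h in triplicate.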

E. coli TESEC Mtb DapB = details: compound 0.1 mM
Method: as §2

[3] = test system: E. coli TESEC Alr+ wild-type control; details: compound 0.1 mM; raw OD600 reference: median of DMSO wells 0.49, cell-free background 0.052
Method: (§3)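 TESEC Mtb Alr E. coli (ΔaraC ΔtolC ΔentC Δalr ΔdadX, arabinose-inducible Mtb Alr) or the Alr+ wild-type control strain, grown in defined M9-fructose medium without D-alanine in 96-well plates with Prestwick library compounds at 0.1 mM and 1% DMSO. Low Alr induction is 0.1 µM arabinose and high induction is 10 mM arabinose.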

E. coli TESEC Mtb Alr [4] = details: compound 0.1 mM; remark: listed apart in the source
Method: as §3

[5] = arabinose 1000 nM, raw OD600 reference: median of DMSO wells 0.294, cell-free background 0.041
[6] = arabinose 10000 nM, raw OD600 reference: median of DMSO wells 0.264, cell-free background 0.041
[7] = arabinose 100000 nM, raw OD600 reference: median of DMSO wells 0.201, cell-free background 0.041
[8] = arabinose 1000000 nM, raw OD600 reference: median of DMSO wells 0.193, cell-free background 0.041
[9] = arabinose 10000000 nM, raw OD600 reference: median of DMSO wells 0.146, cell-free background 0.041
[10] = arabinose induction (level): High, raw OD600 reference: median of DMSO wells 0.331, cell-free background 0.041
[11] = arabinose induction (level): Low, raw OD600 reference: median of DMSO wells 0.417, cell-free background 0.041
[12] = arabinose induction (level): High, raw OD600 reference: median of DMSO wells […], cell-free background 0.041
[13] = arabinose induction (level): Low, raw OD600 reference: median of DMSO wells 0.227, cell-free background 0.041
[14] = arabinose 100 nM, raw OD600 reference: median of DMSO wells 0.413, cell-free background 0.052
[15] = arabinose 10000000 nM, raw OD600 reference: median of DMSO wells […], cell-free background 0.052

| SMILES | growth [1] | growth (E. coli TESEC Mtb Alr [2]; [5]) | growth (E. coli TESEC Mtb Alr [2]; [6]) | growth (E. coli TESEC Mtb Alr [2]; [7]) | growth (E. coli TESEC Mtb Alr [2]; [8]) | growth (E. coli TESEC Mtb Alr [2]; [9]) | growth (E. coli TESEC Mtb Asd; [10]) | growth (E. coli TESEC Mtb Asd; [11]) | growth (E. coli TESEC Mtb DapB; [12]) | growth (E. coli TESEC Mtb DapB; [13]) | growth [3] | growth (E. coli TESEC Mtb Alr [4]; [14]) | growth (E. coli TESEC Mtb Alr [4]; [15]) |
| --- | --- | --- | --- | --- | --- | --- | --- | --- | --- | --- | --- | --- | --- |
| Nc1ccn([C@@H]2CS[C@H](CO)O2)c(=O)n1 [Lamivudine] | 0.239 ± 0.0031 | 0.292 ± 0.011 | 0.262 ± 0.0097 | 0.211 ± 0.037 | 0.209 ± 0.0042 | 0.144 ± 0.0079 | 0.353 ± 0.0047 | 0.425 ± 0.021 | 0.18 ± 0.013 | 0.207 ± 0.016 | 0.563 ± 0.13 | 0.407 ± 0.0069 | 0.357 ± 0.0056 |
| Oc1ccc(C2CNCCc3c2cc(O)c(O)c3Cl)cc1 (stereo unspecified) [Fenoldopam] | 0.0924 ± 0.0031 | 0.0795 ± 0.0009 | 0.0538 ± 0.0026 | 0.0873 ± 0.0018 | 0.0562 ± 0.0034 | 0.086 ± 0.0096 | 0.113 ± 0.0085 | 0.126 ± 0.017 | 0.149 ± 0.035 | 0.135 ± 0.029 | 0.355 ± 0.023 | 0.104 ± 0.048 | 0.0738 ± 0.006 |
| CCN[C@H]1CN(CCCOC)S(=O)(=O)c2sc(S(N)(=O)=O)cc21 [Brinzolamide] | 0.248 ± 0.012 | 0.282 ± 0.017 | 0.261 ± 0.0091 | 0.219 ± 0.03 | 0.182 ± 0.0056 | 0.135 ± 0.0031 | 0.259 ± 0.085 | 0.385 ± 0.11 | 0.202 ± 0.013 | 0.215 ± 0.011 | 0.579 ± 0.098 | 0.405 ± 0.0097 | 0.3104 ± 0.0022 |
| Nc1ccc(C(=O)O)c(O)c1 [4-aminosalicylic acid] | 0.247 ± 0.0075 | 0.305 ± 0.011 | 0.277 ± 0.0057 | 0.201 ± 0.017 | 0.19 ± 0.004 | 0.153 ± 0.0068 | 0.222 ± 0.024 | 0.377 ± 0.086 | 0.199 ± 0.025 | 0.263 ± 0.017 | 0.545 ± 0.044 | 0.422 ± 0.0061 | 0.302 ± 0.014 |
| NC(=O)OCC(COC(N)=O)c1ccccc1 [Felbamate] | 0.24 ± 0.0061 | 0.288 ± 0.0029 | 0.26 ± 0.0095 | 0.201 ± 0.023 | 0.204 ± 0.0095 | 0.137 ± 0.0061 | 0.423 ± 0.044 | 0.316 ± 0.031 | 0.224 ± 0.0049 | 0.212 ± 0.0076 | 0.608 ± 0.097 | 0.405 ± 0.011 | 0.369 ± 0.025 |
| c1ccc(C2CN3CCSC3=N2)cc1 (stereo unspecified) [Tetramisole hydrochloride] | 0.244 ± 0.003 | 0.303 ± 0.011 | 0.259 ± 0.0099 | 0.242 ± 0.045 | 0.176 ± 0.0046 | 0.16 ± 0.0039 | 0.257 ± 0.033 | 0.358 ± 0.046 | 0.203 ± 0.02 | 0.252 ± 0.035 | 0.529 ± 0.087 | 0.408 ± 0.014 | 0.316 ± 0.015 |
| Clc1ccc2c(c1)C(N1CCNCC1)=Nc1ccccc1O2 [Amoxapine] | 0.162 ± 0.0094 | 0.171 ± 0.0069 | 0.16 ± 0.0024 | 0.162 ± 0.0019 | 0.0713 ± 0.0015 | 0.105 ± 0.0015 | 0.178 ± 0.01 | 0.201 ± 0.0093 | 0.159 ± 0.03 | 0.173 ± 0.041 | 0.43 ± 0.061 | 0.396 ± 0.005 | 0.291 ± 0.023 |
| C=C(CC)C(=O)c1ccc(OCC(=O)O)c(Cl)c1Cl [Ethacrynic acid] | 0.0566 ± 0.0011 | 0.242 ± 0.01 | 0.244 ± 0.0042 | 0.2 ± 0.005 | 0.171 ± 0.0037 | 0.144 ± 0.0087 | 0.171 ± 0.057 | 0.19 ± 0.074 | 0.18 ± 0.0058 | 0.181 ± 0.022 | 0.374 ± 0.014 | 0.376 ± 0.0052 | 0.374 ± 0.017 |
| COc1cc(-c2ccc(=O)[nH]n2)ccc1OC(F)F [Zardaverine] | 0.14 ± 0.0036 | 0.173 ± 0.0042 | 0.188 ± 0.013 | 0.17 ± 0.021 | 0.171 ± 0.0067 | 0.147 ± 0.0091 | 0.211 ± 0.014 | 0.162 ± 0.014 | 0.16 ± 0.012 | 0.176 ± 0.018 | 0.442 ± 0.044 | 0.401 ± 0.0082 | 0.35 ± 0.011 |
| NC1CCN(c2nc3c(cc2F)c(=O)c(C(=O)O)cn3-c2ccc(F)cc2F)C1 (stereo unspecified) [Tosufloxacin hydrochloride] | 0.0572 ± 0.0069 | 0.048 ± 0.0026 | 0.0491 ± 0.00026 | 0.0552 ± 0.0018 | 0.0452 ± 0.0008 | 0.0575 ± 0.0043 | 0.054 ± 0.01 | 0.0575 ± 0.0039 | 0.05407 ± 0.0005 | 0.0526 ± 0.0037 | 0.0604 ± 0.0041 | 0.05307 ± 0.00025 | 0.0578 ± 0.0027 |
| COc1cc2nc(N(C)CCCNC(=O)C3CCCO3)nc(N)c2cc1OC (stereo unspecified) [Alfuzosin hydrochloride] | 0.215 ± 0.0062 | 0.286 ± 0.005 | 0.252 ± 0.0042 | 0.192 ± 0.027 | 0.142 ± 0.008 | 0.155 ± 0.011 | 0.24 ± 0.029 | 0.361 ± 0.029 | 0.217 ± 0.007 | 0.229 ± 0.006 | 0.462 ± 0.029 | 0.4 ± 0.013 | 0.318 ± 0.013 |
| CN(c1nccc(=O)[nH]1)C1CCN(c2nc3ccccc3n2Cc2ccc(F)cc2)CC1 [Mizolastine] | 0.18 ± 0.016 | 0.221 ± 0.011 | 0.172 ± 0.0085 | 0.215 ± 0.01 | 0.0813 ± 0.0018 | 0.1409 ± 0.0014 | 0.177 ± 0.0092 | 0.293 ± 0.036 | 0.2 ± 0.039 | 0.174 ± 0.012 | 0.426 ± 0.018 | 0.406 ± 0.0081 | 0.162 ± 0.026 |
